# Measured values from PMC7862700, “An all-to-all approach to the identification of sequence-specific readers for epigenetic DNA modifications on cytosine”.
# How the values were obtained:
# Experiment in all cases: DAPPL (digital affinity profiling via proximity ligation, sequencing); 10 mM Tris-HCl pH 7.5, 50 mM NaCl, 1 mM DTT, 4% glycerol, room temperature, 30 min; GST-TFs on glutathione beads, 16-mer random dsDNA library, 0.1% formaldehyde crosslink after washing; high values mean tight binding
# FLI1 = target: T1, FLI1 (Homo sapiens, UniProt Q01543 1-452); conditions: protein: recombinant; tags: N-terminal GST; dsDNA, one strand shown
# T1 sequence: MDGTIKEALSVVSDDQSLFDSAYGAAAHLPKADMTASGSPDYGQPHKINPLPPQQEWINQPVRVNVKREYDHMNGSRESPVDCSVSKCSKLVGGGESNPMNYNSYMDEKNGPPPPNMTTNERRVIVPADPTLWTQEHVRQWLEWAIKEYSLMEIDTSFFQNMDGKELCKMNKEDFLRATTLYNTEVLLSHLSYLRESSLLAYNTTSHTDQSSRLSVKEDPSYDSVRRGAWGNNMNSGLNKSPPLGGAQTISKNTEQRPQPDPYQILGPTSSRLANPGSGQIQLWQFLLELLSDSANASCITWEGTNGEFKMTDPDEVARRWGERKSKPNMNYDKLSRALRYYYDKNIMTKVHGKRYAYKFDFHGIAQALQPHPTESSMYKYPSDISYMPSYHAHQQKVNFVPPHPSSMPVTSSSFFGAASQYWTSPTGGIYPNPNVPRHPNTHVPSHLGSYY
# Summary of the method: (§1)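 Human transcription factors carrying a GST fusion were produced in yeast, bound to glutathione beads, tagged with DNA barcodes and pooled together with a tag-only sample. Each pool was held with 200 nmole of a random double-stranded 16-mer DNA library in Tris/NaCl/DTT/glycerol buffer for 30 min at room temperature, then washed, crosslinked in 0.1% formaldehyde, proximity-ligated with BsaI/T4 ligase (1 h, 37 °C), PCR-amplified and sequenced on an Illumina NextSeq500. Binding signal is the read frequency of each hexamer for a given factor divided by its frequency in the tag-only sample.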
# ELK1 = target: T2, ELK1 (Homo sapiens, UniProt P19419 1-428); conditions: protein: recombinant; tags: N-terminal GST; dsDNA, one strand shown
# T2 sequence: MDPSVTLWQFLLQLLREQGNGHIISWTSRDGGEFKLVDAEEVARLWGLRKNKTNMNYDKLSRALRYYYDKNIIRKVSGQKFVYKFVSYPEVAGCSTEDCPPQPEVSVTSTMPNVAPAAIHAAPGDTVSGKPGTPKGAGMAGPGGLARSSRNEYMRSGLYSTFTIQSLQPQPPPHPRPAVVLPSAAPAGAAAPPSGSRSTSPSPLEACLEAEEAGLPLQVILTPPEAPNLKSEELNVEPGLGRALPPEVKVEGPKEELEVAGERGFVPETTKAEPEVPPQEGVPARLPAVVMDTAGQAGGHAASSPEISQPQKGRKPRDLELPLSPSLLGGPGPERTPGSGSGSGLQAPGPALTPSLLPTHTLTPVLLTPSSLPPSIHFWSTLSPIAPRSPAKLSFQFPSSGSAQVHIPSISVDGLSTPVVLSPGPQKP
# Summary of the method: as §1
# GABPA = target: T3, GABPA (Homo sapiens, UniProt Q06546 1-454); conditions: protein: recombinant; tags: N-terminal GST; dsDNA, one strand shown
# T3 sequence: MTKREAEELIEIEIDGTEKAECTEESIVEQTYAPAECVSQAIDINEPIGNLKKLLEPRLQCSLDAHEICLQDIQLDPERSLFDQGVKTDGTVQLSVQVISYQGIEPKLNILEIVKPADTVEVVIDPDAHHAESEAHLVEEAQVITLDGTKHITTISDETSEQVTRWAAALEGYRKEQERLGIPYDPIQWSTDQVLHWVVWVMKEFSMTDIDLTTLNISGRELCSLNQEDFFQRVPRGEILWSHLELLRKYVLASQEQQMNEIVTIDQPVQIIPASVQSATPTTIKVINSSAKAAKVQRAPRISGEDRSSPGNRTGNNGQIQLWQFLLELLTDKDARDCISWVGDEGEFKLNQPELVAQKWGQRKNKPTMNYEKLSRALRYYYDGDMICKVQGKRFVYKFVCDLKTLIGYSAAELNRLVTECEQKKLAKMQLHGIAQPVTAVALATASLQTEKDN
# Summary of the method: as §1
# ERG = target: T4, ERG (Homo sapiens, UniProt P11308 1-479); conditions: protein: recombinant; tags: N-terminal GST; dsDNA, one strand shown
# T4 sequence: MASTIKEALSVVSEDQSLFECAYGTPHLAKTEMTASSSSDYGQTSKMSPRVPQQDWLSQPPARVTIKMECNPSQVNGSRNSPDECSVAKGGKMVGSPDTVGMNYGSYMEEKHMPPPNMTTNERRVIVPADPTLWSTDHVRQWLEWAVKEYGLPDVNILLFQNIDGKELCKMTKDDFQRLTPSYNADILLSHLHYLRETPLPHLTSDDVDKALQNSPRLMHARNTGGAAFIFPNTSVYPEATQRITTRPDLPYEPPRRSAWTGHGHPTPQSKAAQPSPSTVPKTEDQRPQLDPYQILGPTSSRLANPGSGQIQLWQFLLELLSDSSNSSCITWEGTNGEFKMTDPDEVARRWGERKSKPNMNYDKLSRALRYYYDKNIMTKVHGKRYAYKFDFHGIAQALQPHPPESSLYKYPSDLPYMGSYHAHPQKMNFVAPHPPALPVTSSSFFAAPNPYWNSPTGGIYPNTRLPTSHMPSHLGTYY
# Summary of the method: as §1
# ELF1 = ELF1 (Homo sapiens, UniProt P32519 1-619); conditions: protein: recombinant; tags: N-terminal GST; dsDNA, one strand shown
# Summary of the method: as §1
# EHF = target: T5, EHF (Homo sapiens, UniProt Q9NZC4 1-300); conditions: protein: recombinant; tags: N-terminal GST; dsDNA, one strand shown
# T5 sequence: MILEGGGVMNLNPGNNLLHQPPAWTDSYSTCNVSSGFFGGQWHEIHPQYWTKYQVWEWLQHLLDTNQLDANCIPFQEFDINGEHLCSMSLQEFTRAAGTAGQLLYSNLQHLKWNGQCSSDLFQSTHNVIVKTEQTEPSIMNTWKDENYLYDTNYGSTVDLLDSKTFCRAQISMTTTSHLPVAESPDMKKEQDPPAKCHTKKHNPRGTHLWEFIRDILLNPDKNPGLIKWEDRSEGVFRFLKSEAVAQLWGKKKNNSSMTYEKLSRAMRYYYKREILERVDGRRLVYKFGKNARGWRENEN
# Summary of the method: as §1
# SPI1 = SPI1 (Homo sapiens, UniProt P17947 1-270); conditions: protein: recombinant; tags: N-terminal GST; dsDNA, one strand shown
# Summary of the method: as §1
# SPIB = SPIB (Homo sapiens, UniProt Q01892 1-262); conditions: protein: recombinant; tags: N-terminal GST; dsDNA, one strand shown
# Summary of the method: as §1
# ELK3 = target: T6, ELK3 (Homo sapiens, UniProt P41970 1-407); conditions: protein: recombinant; tags: N-terminal GST; dsDNA, one strand shown
# T6 sequence: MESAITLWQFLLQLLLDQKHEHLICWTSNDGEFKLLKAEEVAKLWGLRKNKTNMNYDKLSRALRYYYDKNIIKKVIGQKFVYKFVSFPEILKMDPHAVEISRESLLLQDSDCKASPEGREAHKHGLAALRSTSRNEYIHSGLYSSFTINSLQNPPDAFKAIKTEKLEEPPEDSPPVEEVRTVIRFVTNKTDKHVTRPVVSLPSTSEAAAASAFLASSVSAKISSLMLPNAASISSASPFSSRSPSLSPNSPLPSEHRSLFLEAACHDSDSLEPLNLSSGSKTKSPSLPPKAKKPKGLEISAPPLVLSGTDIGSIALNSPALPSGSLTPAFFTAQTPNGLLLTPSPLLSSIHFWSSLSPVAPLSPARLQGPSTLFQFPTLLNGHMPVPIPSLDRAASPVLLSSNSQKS
# Summary of the method: as §1
# FEV = target: T7, FEV (Homo sapiens, UniProt Q99581 1-238); conditions: protein: recombinant; tags: N-terminal GST; dsDNA, one strand shown
# T7 sequence: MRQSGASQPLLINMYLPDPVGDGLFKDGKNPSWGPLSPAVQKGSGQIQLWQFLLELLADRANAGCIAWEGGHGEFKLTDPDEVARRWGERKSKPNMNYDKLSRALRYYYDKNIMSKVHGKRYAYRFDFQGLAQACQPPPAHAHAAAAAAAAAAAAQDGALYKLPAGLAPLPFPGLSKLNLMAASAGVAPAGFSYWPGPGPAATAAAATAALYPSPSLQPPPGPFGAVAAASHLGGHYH
# Summary of the method: as §1
# ETV5 = ETV5 (Homo sapiens, UniProt P41161 1-510); conditions: protein: recombinant; tags: N-terminal GST; dsDNA, one strand shown
# Summary of the method: as §1
# HSF1 = HSF1 (Homo sapiens, UniProt Q00613 1-529); conditions: protein: recombinant; tags: N-terminal GST; chain copies: 3; dsDNA, one strand shown
# Summary of the method: as §1
# SPIC = target: T8, SPIC (Homo sapiens, UniProt Q8N5J4 1-248); conditions: protein: recombinant; tags: N-terminal GST; dsDNA, one strand shown
# T8 sequence: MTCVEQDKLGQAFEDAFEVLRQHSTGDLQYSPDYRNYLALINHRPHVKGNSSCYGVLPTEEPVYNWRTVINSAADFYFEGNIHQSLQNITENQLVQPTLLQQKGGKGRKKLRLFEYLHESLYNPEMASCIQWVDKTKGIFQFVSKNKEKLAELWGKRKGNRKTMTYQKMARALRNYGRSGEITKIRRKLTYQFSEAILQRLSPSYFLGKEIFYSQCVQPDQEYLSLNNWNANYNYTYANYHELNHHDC
# Summary of the method: as §1
# ELF4 = ELF4 (Homo sapiens, UniProt Q99607 1-663); conditions: protein: recombinant; tags: N-terminal GST; dsDNA, one strand shown
# Summary of the method: as §1
# ELK4 = target: T9, ELK4 (Homo sapiens, UniProt P28324-2 1-405); conditions: protein: recombinant; tags: N-terminal GST; dsDNA, one strand shown
# T9 sequence: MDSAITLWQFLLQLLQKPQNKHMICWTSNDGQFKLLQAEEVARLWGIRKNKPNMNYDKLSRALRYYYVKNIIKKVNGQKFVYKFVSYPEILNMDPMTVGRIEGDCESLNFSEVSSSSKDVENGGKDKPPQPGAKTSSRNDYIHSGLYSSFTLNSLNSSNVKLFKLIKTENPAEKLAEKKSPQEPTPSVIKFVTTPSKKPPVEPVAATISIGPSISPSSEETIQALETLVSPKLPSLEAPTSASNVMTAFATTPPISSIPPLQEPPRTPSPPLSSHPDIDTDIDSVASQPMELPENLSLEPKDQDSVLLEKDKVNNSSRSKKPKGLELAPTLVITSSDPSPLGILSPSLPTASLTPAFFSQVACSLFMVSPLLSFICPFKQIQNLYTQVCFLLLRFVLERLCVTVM
# Summary of the method: as §1
# ETV2 = target: T10, ETV2 (Homo sapiens, UniProt O00321 1-342); conditions: protein: recombinant; tags: N-terminal GST; dsDNA, one strand shown
# T10 sequence: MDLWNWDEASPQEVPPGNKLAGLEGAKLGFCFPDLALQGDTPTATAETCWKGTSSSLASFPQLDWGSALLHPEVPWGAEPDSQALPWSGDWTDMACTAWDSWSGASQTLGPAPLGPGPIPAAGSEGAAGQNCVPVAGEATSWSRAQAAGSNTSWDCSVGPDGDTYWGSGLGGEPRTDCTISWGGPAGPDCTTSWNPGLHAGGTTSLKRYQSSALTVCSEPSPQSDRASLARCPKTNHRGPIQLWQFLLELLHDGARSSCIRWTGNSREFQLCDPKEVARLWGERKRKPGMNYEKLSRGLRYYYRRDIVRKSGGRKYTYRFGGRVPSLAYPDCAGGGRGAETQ
# Summary of the method: as §1
# ELF3 = target: T11, ELF3 (Homo sapiens, UniProt P78545 1-371); conditions: protein: recombinant; tags: N-terminal GST; dsDNA, one strand shown
# T11 sequence: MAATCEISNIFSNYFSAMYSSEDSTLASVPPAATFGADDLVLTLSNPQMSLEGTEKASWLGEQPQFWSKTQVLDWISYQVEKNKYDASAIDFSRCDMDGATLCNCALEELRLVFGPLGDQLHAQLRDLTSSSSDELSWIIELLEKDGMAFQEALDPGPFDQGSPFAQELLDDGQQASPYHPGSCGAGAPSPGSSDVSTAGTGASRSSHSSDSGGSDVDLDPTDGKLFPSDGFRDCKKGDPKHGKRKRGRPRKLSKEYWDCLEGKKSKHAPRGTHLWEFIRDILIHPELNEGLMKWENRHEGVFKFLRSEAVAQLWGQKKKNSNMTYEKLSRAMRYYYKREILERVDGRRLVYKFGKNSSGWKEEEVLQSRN
# Summary of the method: as §1
# ETV1 = ETV1 (Homo sapiens, UniProt P50549 1-477); conditions: protein: recombinant; tags: N-terminal GST; dsDNA, one strand shown
# Summary of the method: as §1
# Chain of ETV1 (P50549 whole entry): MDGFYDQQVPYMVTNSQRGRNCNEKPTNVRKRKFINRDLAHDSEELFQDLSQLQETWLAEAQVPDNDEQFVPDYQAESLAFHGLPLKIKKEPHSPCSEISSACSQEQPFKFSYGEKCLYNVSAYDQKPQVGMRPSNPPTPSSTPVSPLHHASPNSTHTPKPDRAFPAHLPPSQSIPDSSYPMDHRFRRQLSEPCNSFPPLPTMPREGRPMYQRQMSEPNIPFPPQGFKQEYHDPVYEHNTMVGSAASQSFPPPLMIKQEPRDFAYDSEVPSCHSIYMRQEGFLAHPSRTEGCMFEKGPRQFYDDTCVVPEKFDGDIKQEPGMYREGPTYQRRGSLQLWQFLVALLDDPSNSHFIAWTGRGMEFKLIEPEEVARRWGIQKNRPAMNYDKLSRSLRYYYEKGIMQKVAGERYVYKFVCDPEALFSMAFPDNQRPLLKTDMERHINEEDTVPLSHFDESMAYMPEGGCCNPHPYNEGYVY
# Chain of SPIB (Q01892 whole entry): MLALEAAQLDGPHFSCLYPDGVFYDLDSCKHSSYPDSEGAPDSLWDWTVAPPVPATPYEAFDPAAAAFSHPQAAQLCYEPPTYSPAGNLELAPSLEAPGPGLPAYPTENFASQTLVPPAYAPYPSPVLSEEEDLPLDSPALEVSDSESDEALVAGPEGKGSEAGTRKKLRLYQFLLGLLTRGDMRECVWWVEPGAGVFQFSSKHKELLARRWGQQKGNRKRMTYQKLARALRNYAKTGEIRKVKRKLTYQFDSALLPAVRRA
# Chain of ETV5 (P41161 whole entry): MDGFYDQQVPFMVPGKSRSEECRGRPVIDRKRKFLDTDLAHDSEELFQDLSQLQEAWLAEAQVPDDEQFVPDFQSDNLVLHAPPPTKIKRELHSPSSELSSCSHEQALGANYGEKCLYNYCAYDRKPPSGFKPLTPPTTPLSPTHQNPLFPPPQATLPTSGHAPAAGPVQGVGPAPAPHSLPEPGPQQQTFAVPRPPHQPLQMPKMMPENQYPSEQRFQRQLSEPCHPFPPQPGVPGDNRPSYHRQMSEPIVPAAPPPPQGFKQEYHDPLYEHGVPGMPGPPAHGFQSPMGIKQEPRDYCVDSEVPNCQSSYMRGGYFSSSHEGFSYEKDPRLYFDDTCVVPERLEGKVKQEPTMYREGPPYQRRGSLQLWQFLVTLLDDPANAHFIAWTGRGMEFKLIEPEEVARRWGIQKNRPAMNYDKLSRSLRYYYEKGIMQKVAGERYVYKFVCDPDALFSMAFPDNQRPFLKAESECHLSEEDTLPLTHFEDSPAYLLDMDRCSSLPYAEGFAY
# Chain of HSF1 (Q00613 whole entry): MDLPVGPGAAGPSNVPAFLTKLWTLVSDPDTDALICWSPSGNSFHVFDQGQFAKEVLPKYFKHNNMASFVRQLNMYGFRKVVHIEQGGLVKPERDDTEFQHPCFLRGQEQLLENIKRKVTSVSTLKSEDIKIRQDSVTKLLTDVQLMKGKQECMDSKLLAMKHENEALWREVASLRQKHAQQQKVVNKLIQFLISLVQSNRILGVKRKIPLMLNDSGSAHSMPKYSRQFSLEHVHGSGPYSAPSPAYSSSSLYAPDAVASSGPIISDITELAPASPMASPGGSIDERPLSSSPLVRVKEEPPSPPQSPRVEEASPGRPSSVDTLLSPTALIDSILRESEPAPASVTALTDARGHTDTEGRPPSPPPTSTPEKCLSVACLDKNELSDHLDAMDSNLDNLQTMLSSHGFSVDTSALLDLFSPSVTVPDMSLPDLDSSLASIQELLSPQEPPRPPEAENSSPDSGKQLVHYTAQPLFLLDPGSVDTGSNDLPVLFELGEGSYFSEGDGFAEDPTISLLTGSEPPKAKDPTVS
# Chain of ELF1 (P32519 whole entry): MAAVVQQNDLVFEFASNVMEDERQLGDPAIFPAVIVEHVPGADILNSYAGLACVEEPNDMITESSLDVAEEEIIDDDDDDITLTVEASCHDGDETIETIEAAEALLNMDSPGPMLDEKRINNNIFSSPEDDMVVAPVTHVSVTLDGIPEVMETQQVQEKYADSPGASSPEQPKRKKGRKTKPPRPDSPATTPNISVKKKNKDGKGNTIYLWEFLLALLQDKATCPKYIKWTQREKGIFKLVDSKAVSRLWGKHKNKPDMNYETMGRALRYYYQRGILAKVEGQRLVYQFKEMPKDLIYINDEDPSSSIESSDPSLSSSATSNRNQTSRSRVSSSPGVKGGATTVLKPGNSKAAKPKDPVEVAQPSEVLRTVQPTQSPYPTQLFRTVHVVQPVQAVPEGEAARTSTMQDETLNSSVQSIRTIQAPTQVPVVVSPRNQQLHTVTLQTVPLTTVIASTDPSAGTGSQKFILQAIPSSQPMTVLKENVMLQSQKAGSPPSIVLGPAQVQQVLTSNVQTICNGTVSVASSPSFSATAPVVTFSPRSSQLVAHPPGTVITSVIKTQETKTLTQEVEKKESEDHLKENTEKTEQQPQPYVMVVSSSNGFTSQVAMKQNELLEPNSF
# Chain of ELF4 (Q99607 whole entry): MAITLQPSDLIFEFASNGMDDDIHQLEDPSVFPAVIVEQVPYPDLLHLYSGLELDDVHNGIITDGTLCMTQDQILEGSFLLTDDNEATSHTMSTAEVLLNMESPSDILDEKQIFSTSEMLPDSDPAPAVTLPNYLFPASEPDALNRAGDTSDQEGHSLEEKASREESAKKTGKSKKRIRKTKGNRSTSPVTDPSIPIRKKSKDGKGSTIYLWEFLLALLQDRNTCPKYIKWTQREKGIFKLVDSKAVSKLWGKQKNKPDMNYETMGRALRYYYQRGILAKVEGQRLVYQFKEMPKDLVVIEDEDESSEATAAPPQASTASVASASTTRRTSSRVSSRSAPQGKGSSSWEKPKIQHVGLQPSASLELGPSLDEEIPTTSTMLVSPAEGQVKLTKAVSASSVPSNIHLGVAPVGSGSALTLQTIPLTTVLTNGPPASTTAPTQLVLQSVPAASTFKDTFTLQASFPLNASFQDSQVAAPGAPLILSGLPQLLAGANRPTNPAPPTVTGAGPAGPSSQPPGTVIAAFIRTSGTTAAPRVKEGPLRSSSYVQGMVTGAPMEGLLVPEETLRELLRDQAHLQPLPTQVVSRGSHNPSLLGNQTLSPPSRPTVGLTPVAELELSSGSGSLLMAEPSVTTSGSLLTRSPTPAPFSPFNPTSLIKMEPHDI
sequence,measurement,setting,value
CCACTG,binding signal,FLI1,"1.16 fold enrichment (6-mer frequency, TF over GST control)"
same,binding signal,ELK1,"1.11 fold enrichment (6-mer frequency, TF over GST control)"
same,binding signal,GABPA,"1.25 fold enrichment (6-mer frequency, TF over GST control)"
same,binding signal,ERG,"1.23 fold enrichment (6-mer frequency, TF over GST control)"
same,binding signal,ELF1,"1.28 fold enrichment (6-mer frequency, TF over GST control)"
same,binding signal,EHF,"1.19 fold enrichment (6-mer frequency, TF over GST control)"
same,binding signal,SPI1,"1.16 fold enrichment (6-mer frequency, TF over GST control)"
same,binding signal,SPIB,"1.15 fold enrichment (6-mer frequency, TF over GST control)"
same,binding signal,ELK3,"1.2 fold enrichment (6-mer frequency, TF over GST control)"
same,binding signal,FEV,"1.19 fold enrichment (6-mer frequency, TF over GST control)"
same,binding signal,ETV5,"1.15 fold enrichment (6-mer frequency, TF over GST control)"
same,binding signal,HSF1,"1.08 fold enrichment (6-mer frequency, TF over GST control)"
same,binding signal,SPIC,"1.34 fold enrichment (6-mer frequency, TF over GST control)"
same,binding signal,ELF4,"1.2 fold enrichment (6-mer frequency, TF over GST control)"
same,binding signal,ELK4,"1.18 fold enrichment (6-mer frequency, TF over GST control)"
same,binding signal,ETV2,"1.17 fold enrichment (6-mer frequency, TF over GST control)"
same,binding signal,ELF3,"1.04 fold enrichment (6-mer frequency, TF over GST control)"
same,binding signal,ETV1,"1.31 fold enrichment (6-mer frequency, TF over GST control)"
